# Bioassay records from PubChem.
# Hits are enriched below; roughly 2% of the tested compounds scored in any of these assays.
# Glioma ERSR ind: ER stress response induction in glioma; U87-MG GRP78 promoter luciferase reporter, 16 h; Potency, µM, for the others: top-dose activation, most hits filed as activators; hit rate 0.02% among 420,000; also: series mostly up to about 76 µM; % of control where 0% means no effect; nearly all actives have a fitted effect of over 35% in size
#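 Stably transfected U87-MG human glioma cells carrying a GRP78-based luminescent sensor were seeded at 1000 cells/well, pin-dosed with compounds and incubated 16 h. Luciferase reagent was then added, and end-point luminescence was read after 10 min at room temperature.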
# MBNL1 CUG block: blocks human MBNL1 binding to CUG repeat RNA. TR-FRET MBNL1-His/biotin-(CUG)12 binding, 665/545 ratio. hit rate 0.036% among 280,000. Q9NR56. AID 2675. Potency, µM (doses to about 57.5 µM), without a hit: top-dose activity change, negative = inhibition, actives largely listed as inhibitors; active = well fitted inhibition curve with a large enough effect in the signal ratio, with a control signal flat, not every such curve was filed as active; inconclusive = small, poorly fitted or top-dose-only effect, or effect the other way, or a change in a side signal; inactive = no such curve, though single readings can be large or run the other way; the % refers to the signal ratio; also: % is scaled to controls: 0 for no effect and ±100 for the full control effect
# Target sequence (Q9NR56 whole entry, looked up): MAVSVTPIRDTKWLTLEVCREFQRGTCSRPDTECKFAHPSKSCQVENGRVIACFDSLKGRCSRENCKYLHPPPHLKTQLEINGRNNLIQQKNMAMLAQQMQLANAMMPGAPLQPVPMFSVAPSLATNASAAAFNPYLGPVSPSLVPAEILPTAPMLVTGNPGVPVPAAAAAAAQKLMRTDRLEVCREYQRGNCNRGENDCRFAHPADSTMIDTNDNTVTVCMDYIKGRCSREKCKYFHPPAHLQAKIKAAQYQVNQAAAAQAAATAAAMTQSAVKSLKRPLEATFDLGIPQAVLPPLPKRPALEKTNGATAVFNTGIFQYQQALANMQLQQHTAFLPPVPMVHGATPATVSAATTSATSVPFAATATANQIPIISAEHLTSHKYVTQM
#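 His-tagged MBNL1 binding to biotinylated (CUG)12 RNA was measured by TR-FRET using terbium anti-His antibody (0.055 ng/ul final) and streptavidin-XL665 (5 nM final). Compounds were titrated 92 nM to 58 uM; 60 min at room temperature.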
# aSyn yeast inh: rescues yeast growth from alpha-synuclein toxicity. hit rate 0.14% among 370,000. Potency, µM (doses to about 46.1 µM), inactives show top-dose growth rescue (activation), hits mostly activators. Yeast expressing alpha-synuclein, growth rescue, BacTiter-Glo, 24 h; also: % of control where 0% means no effect; nearly all actives have a fitted effect of over 65% in size
#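 Rescue of yeast growth: cells expressing toxic alpha-synuclein, induced in galactose at OD600 0.02, incubated with compound 24 h at 30 C. ATP luminescence quantified growth; inhibitors of toxicity appear as activators.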
# TDP-43 yeast inh: inhibitors of TDP-43 toxicity in yeast | Potency, µM (doses to about 46.1 µM), without a hit: at the top dose growth rescue (activation), most hits filed as activators | TDP-43 expressing yeast growth rescue, BacTiter-Glo, 24 h | AID 652104 | hit rate 1.8% among 410,000; also: % of control where 0% means no effect; nearly all actives have a fitted effect of over 50% in size
#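 Readout is BacTiter-Glo luminescence of cell growth, so inhibitors register as activators. TDP-43-expressing yeast at OD600=0.02 in galactose medium, after raffinose pregrowth to mid-log, were incubated with compound for 24 hr at 30 deg C.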
# FUS yeast rescue: suppressors of FUS proteinopathy in yeast; S. cerevisiae FUS-expressing, growth rescue, OD600, 24 h; Potency, µM (top dose mostly 76.6 µM), actives largely listed as activators; hit rate 0.24% among 390,000;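 also: plate controls were DMSO vehicle for no effect and reference control for full effect; nearly all actives have a fitted effect of over 55% in size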
#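 Restored growth of FUS-toxic S. cerevisiae, read as 600 nm absorbance after 24 h at 30C in galactose medium (starting OD 0.005). Controls CP55940 and DMSO.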
# Abeta yeast res: restores growth of yeast expressing A-beta42 peptide | yeast expressing A-beta42, growth rescue, OD600, 48 h; response scale: 0% DMSO, 100% iron-clioquinol control | Potency, µM (highest dose often 46.1 µM), usual class: activators | hit rate 0.063% among 410,000 | AID 1347071; also: nearly all actives have a fitted effect of over 55% in size
#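 Growth rescue measured by 600 nm absorbance after 48 h yeast culture at 30 C with compound. Values normalized between DMSO and an equimolar ferric chloride plus clioquinol control.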
# Numbers without * were called inactive; i = inactive; ? = inconclusive; nt = no result shown; [ ] = dose if it differs, or a comment. Unless noted, calls follow the shape of the dose curve; as a rule, active = well fitted curve in the direction sought with a large enough effect; inconclusive = small, poorly fitted or top-dose-only effect, or another doubt; inactive = no such curve, though single readings can be large; an effect the other way counts as inactive or inconclusive. Potency is read from the fitted curve at half-maximal effect.
SMILES,Glioma ERSR ind,MBNL1 CUG block,aSyn yeast inh,TDP-43 yeast inh,FUS yeast rescue,Abeta yeast res
Cc1cc(NC(=O)COc2ccc(Cl)cc2Cl)n(-c2ccccc2)n1,-5.5%,2.3%,2.8%,17.5%,i,i
O=C(NC1CCC1)c1ccc(C#Cc2cccc(F)c2)nc1,nt,nt,nt,nt,i,nt
Cc1ncc2c(c1CNS(=O)(=O)c1cccs1)CCN(C(=O)/C=C/c1ccc(F)cc1F)C2,-4.2%,nt,nt,nt,nt,nt
O=C(c1ccc(Cl)cc1)N1CCC(O)(CSc2ccc(Cl)cc2)CC1,-4.8%,-3.0%,?,35.5µM*,i,i
CC(=O)Oc1c(Cl)c(N2CCOCC2)c(OC(C)=O)c2ccccc12,4.9%,12.9%,-0.9%,10µM*,i,i
O=S1(=O)CC2c3ccc(F)cc3CN2CN1Cc1ccccc1 (configuration not stated),nt,nt,nt,nt,i,nt
O=C1NC(c2cccc3ccccc23)Nc2ccc(Cl)cc21 (configuration not stated),-7.4%,nt,1.2%,11.2µM*,nt,i
CN(C(=O)CCc1nc(-c2ccccc2F)no1)c1ccc(Cl)cc1,0.9%,nt,nt,22.4µM*,i,i
FC(F)(F)c1cccc(N2CCN(c3ncnc4c3nc3n4CCCC3)CC2)c1,1.7%,nt,nt,15.8µM*,i,i
CN=c1scc(-c2ccc(OC)cc2)n1/N=C(\C)c1cccnc1,-4.5%,nt,-11.1%,14.1µM*,i,i
Cc1cc(C)nc(NC(=O)/C=C/c2ccc(Cl)cc2Cl)c1,7.4%,-5.1%,-17.3%,7.08µM*,nt,i
O=C(Nc1ccc(S(=O)(=O)Nc2ncccn2)cc1)c1nn(Cc2ccccc2)c(=O)c2ccccc12,-2.7%,27.0%,-1.6%,0.5%,i,i
Cc1cc2c(cc1C)-c1nnnn1C(N1CCCC1)C(=O)N2 (configuration not stated),nt,nt,-7.1%,23.6%,i,i
CC(C)c1nnc2n1N=C(c1ccc(Cl)cc1)CS2,-4.6%,7.5%,-0.4%,20µM*,i,i
CCOC(=O)N1CCN(C(=O)c2ccc3oc(CCCc4ccccc4)nc3c2)CC1,-5.7%,4.2%,5.9%,15.8µM*,i,i
Cc1ccccc1C(=O)NC(C)c1nnc2n1CCN(Cc1ccnc3ccccc13)CC2 (configuration not stated),-2.2%,nt,nt,nt,nt,nt
CC(Nc1cc(N2CCNCC2)ccc1[N+](=O)[O-])c1ccccc1 (configuration not stated),-3.7%,?,7.8%,4.7%,nt,i
CCO[C@@H](Cc1ccc(OCCc2ccc(OS(C)(=O)=O)cc2)cc1)C(=O)O,-4.8%,nt,nt,nt,nt,nt
Cc1ncc2c(c1CNS(=O)(=O)c1cccs1)CCN(C(=O)/C=C/c1cc(F)cc(F)c1)C2,-0.4%,nt,nt,nt,nt,nt
Brc1ccc(Nc2c3c(nc4nncn24)CCC3)cc1,nt,nt,nt,12.6µM*,i,i
C[C@H](CO)N1C[C@H](C)[C@@H](CN(C)S(=O)(=O)c2ccccc2)Oc2c(NC(=O)NC3CCCCC3)cccc2C1=O,-1.6%,nt,-9.1%,-5.0%,31.6µM*,i
COc1ccccc1NS(=O)(=O)c1ccc(OC)c(OC)c1,-4.2%,-1.8%,-0.3%,19.0%,i,i
COc1cccc(-c2cc3c(c4c2ccn4C)C2CCC3C2)c1 (configuration not stated),-4.4%,nt,-8.8%,?,i,i
CCc1ccc(Nc2ncnc3nc[nH]c23)cc1,-2.2%,4.4%,-5.0%,-20.0%,i,i
Cc1cc(-c2c(C)[nH]n(-c3ccc(Cl)cc3)c2=O)n[nH]1,-0.8%,6.0%,?,22.4µM*,?,i
SMILES,Glioma ERSR ind,MBNL1 CUG block,aSyn yeast inh,TDP-43 yeast inh,FUS yeast rescue,Abeta yeast res
Cn1cnc([N+](=O)[O-])c1S(=O)(=O)Oc1ccccc1,-14.9%,nt,-6.3%,12.6µM*,i,i
O=C(CSC1=NNC(c2ccccn2)S1)Nc1cccc(Cl)c1 (configuration not stated),1.5%,11.9%,8.91µM*,?,i,15.8µM*
Cc1cc(C)cc(N=c2c([N+](=O)[O-])nn(-c3ccc4c(c3)OCCO4)n2O)c1,-4.9%,?,-0.6%,9.2%,i,i
CCOC(=O)CCCc1ccc(/C(C)=N/NC(N)=S)cc1,-2.2%,?,-7.7%,20µM*,i,?
O=Cc1c(NCc2ccccc2F)c2ccccc2[nH]c1=O,-2.7%,-10.7%,0.3%,11.2µM*,i,i
O=C(CSc1nnc(SCc2cccc3ccccc23)s1)Nc1ccc(Oc2ccccc2)cc1,nt,nt,nt,nt,i,nt
Cc1cccc(N2CCN(S(=O)(=O)c3cccc4nonc34)CC2)c1C,-4.2%,-0.9%,2.7%,28.2µM*,nt,i
COC(=O)c1ccccc1NC(=O)C1CCCN(C(=O)c2cnn(-c3ccc(F)cc3)c2-n2cccc2)C1 (configuration not stated),-2.5%,nt,5.0%,35.5µM*,i,i
O=C(Nc1ccc(Br)cc1)C1CCCN1S(=O)(=O)c1ccc(F)cc1 (configuration not stated),nt,nt,nt,22.4µM*,i,i
CC1(C)CC(=O)C(Sc2ccc(Br)cc2)=C(O)C1,-1.1%,-0.9%,25.1%,12.6µM*,i,i
CCC1(C2CCN(Cc3ccc(OC)cc3)CC2)NC(=O)N(CC2COc3ccccc3O2)C1=O (configuration not stated),-5.5%,nt,nt,nt,nt,nt
COc1ccc(/C=N/N=C/c2ccc(OC)c(O)c2)cc1O,2.9%,?,-2.7%,13.2%,i,i
C=CCOc1ccc2c(OC)c3ccoc3nc2c1OC,-1.5%,?,-3.2%,11.2µM*,i,i
COc1ccc(NC(=O)CSc2nnc(-c3cccs3)o2)cc1Cl,nt,nt,nt,nt,i,nt
COC(=O)CCCC(=O)Nc1ccc(Cl)c(Cl)c1,-2.8%,-5.1%,-4.4%,10µM*,i,i
CCOC(=O)c1ccccc1NC(=S)N1CC(C)CC(C)C1 (configuration not stated),-3.3%,-1.0%,-13.9%,-3.5%,i,i
CCc1nc(SCc2ccc(Br)cc2)n[nH]1,-3.6%,-3.4%,12.1%,?,i,i
CC1Nc2ncnc(N3CCN(c4ccccc4)CC3)c2N(Cc2ccc(Cl)cc2)C1=O (configuration not stated),-1.9%,nt,?,?,20µM*,i
COc1cc(=O)n2c(c1C(=O)N(C)Cc1nonc1C)CCN(Cc1ccccc1Cl)CC2,-2.0%,nt,nt,nt,nt,nt
COc1ccc2[nH]c(C)c(C(=O)CN(C)CC(OC)OC)c2c1,-4.9%,nt,-4.7%,nt,nt,nt
O=C(O)c1ccc(N/N=C/C=C/c2ccccc2)cc1,-11.0%,?,-20.7%,3.55µM*,i,i
